# In the library only some 17% were active in any assay of this set; here they are far more common.
# HepG2 tox – counter-screen for TGF-b inhibitors: cytotoxicity in HepG2 cells; HepG2 CAGA-GFP viability, ATP luminescence, 18 h; Potency, µM (titrated, usually from 46.1 µM), for the others: at the highest dose activity change, negative = cytotoxicity, usual class: cytotoxic; 410,000 compounds, 0.76% hits
#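 HepG2 CAGA-GFP cells (1000/well, DMEM with 1% FBS) received compound, then TGF-beta at 500 pg/mL final, and were incubated 18 hours at 37 degrees C. Viability was read by CellTiter-Glo luminescence. Media-only wells were set as complete cell-killing and DMSO as no toxicity.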
# TDP1 cell CPT – growth inhibition of DT40 Tdp1-/-;hTDP1 cells with camptothecin (screen for TDP1 inhibitors). 420,000 compounds, 12% hits. chicken DT40 Tdp1-/-;hTDP1 cells + 20 nM CPT, ATP luminescence, 48 h. Potency, µM (top dose mostly 46.2 µM), without a hit: top-dose activity change, negative = growth inhibition, actives largely listed as inhibitors; also: % is scaled to controls: 0 for no effect and ±100 for the full control effect; nearly all actives have a fitted effect of over 55% in size
#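 Cell growth measured by CellTiter-Glo luminescence after a minimum 48 h, 37 C compound exposure with 20 nM CPT in Tdp1-knockout DT40 cells stably expressing hTDP1, seeded 400/well; qHTS titration format.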
# ATXN2 expr inh – reduces ATXN2 reporter expression in HEK-293 cells; HEK-293 ATXN2-luciferase reporter, luminescence, 24 h; Potency, µM (highest dose often 57 µM), inactives show top-dose activity change, negative = inhibition, most hits filed as inhibitors; 360,000 compounds, 0.72% hits; also: % is scaled to controls: 0 for no effect and ±100 for the full control effect; nearly all actives have a fitted effect of over 55% in size
#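 qHTS (up to 57 uM final) was run with 24 h compound exposure of reporter cells at 37 °C. Each well was multiplexed: SteadyGlo luminescence measured ATXN2-luciferase expression after a fluorogenic Gly-Phe-AFC viability readout (25 uM final).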
# TGFb inhibitor – inhibitors of TGF-b signaling; 410,000 compounds, 1.2% hits; Potency, µM (highest dose often 46.1 µM), for inactives: top-dose activity, negative = inhibition, usual class: inhibitors; HepG2 CAGA-GFP TGF-b/SMAD3 reporter, GFP fluorescence, 18 h; TGF-beta stimulated, 500 pg/mL final; also: % is scaled to controls: 0 for no effect and ±100 for the full control effect; nearly all actives have a fitted effect of over 65% in size
#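 Read-out: total well GFP (ex488/em500-530) summed from mean per-cell fluorescence. Cells: HEPG2 CAGA-GFP, 1% FBS DMEM, 18 h at 37 degrees C with 500 pg/mL final TGF-beta. Unstimulated wells served as the full-inhibition control; stimulated DMSO wells = 0%.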
# ATXN viability – cell viability loss in ATXN counter-screen; S2 cells (HEK-293 line with an ATXN2-luciferase reporter) viability, CellTiter-Fluor protease fluorescence, 24 h; AID 651635; Potency, µM (top dose mostly 56.7 µM), actives largely listed as cytotoxic; 400,000 compounds, 0.49% hits; also: nearly all actives have a fitted effect of over 40% in size
# DT40 TDP1 no CPT – qHTS for Inhibitors of human tyrosyl-DNA phosphodiesterase 1 (TDP1): qHTS in cells in absence of CPT | 420,000 compounds, 15% hits | AID 686978, 2013 | DT40 Tdp1-/- hTDP1 cells, no CPT, ATP luminescence, 48 h | Potency, µM (top dose mostly 46.2 µM), inactives show top-dose activity change, negative = growth inhibition, actives largely listed as inhibitors; also: % is scaled to controls: 0 for no effect and ±100 for the full control effect; nearly all actives have a fitted effect of over 55% in size
#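 Stably hTDP1-transfected Tdp1-null chicken DT40 cells were treated with library compounds minus camptothecin and grown for at least 48 hr at 37 °C, after which cellular ATP was quantified by luminescence.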
# Numbers without * were called inactive; i = inactive; u = inconclusive; x = no result shown; ! = not confirmed by another sample; [ ] = dose if it differs, or a comment. Calls follow the shape of the dose curve; as a rule, active = well fitted curve in the direction sought with a large enough effect; inconclusive = small, poorly fitted or top-dose-only effect, or another doubt; inactive = no such curve, though single readings can be large; an effect the other way counts as inactive or inconclusive. Potency is read from the fitted curve at half-maximal effect.
SMILES,HepG2 tox,TDP1 cell CPT,ATXN2 expr inh,TGFb inhibitor,ATXN viability,DT40 TDP1 no CPT
CC(OCC(O)CN1CCN(S(=O)(=O)c2ccc(Cl)cc2)CC1)c1ccc(Cl)cc1 (stereo not given),-1.7%,11.6µM*,x,u,u,10.3µM*
COC1=C(OC)C(=O)C(CC=C(C)CCC=C(C)CCC=C(C)CCC=C(C)CCC=C(C)CCC=C(C)CCC=C(C)CCC=C(C)CCC=C(C)CCC=C(C)C)=C(C)C1=O,x,x,6.4%,x,i,x
Cc1ccc(-n2nnnc2CNC(=O)c2ccccc2F)cc1C,1.6%,-2.4%,x,2.1%,x,-12.1%
Cc1ccn2c(Nc3ccc4c(c3)OCCO4)c(-c3ccc(C)o3)nc2c1,-16.1%,20.6µM*,13.0%,-6.8%,u,u
COc1ccc(S(=O)(=O)NCCS(=O)(=O)N2CCN(c3ccccc3)CC2)cc1C,0.2%,18.4µM*,-14.3%,u,i,23.1µM*
CCC/C(=C1/c2ccccc2C(=O)N1c1ccccc1)c1ccc2[nH]ccc2c1,-27.9%,16.4µM*,-8.6%,11.2µM*,u,16.4µM*
CCCCNc1c(-c2cccnc2)nc2nc(C)cc(C)n12,x,u,3.0%,x,i,11.6µM*
Cc1cn2cc(C(=O)N(C)CCO)cc(N[C@@H]3CCOc4cccc(C)c43)c2n1,x,x,2.8%,x,x,x
O=C(COC(=O)[C@@H]1CCCN1C(=O)c1cccs1)Nc1cccc(Cl)c1,3.9%,-17.6%,5.7%,-9.4%,i,-0.9%
Cc1ccc(CN(C(=O)COc2ccc(Cl)c(C)c2)c2ccccn2)o1,-28.4%,u,23.6%,-24.3%,i,14.6µM*
COc1ccc(NC(=O)N2CC[C@@]3(CCCN(C(=O)c4cccn4C)C3)C2)cc1,x,1.4%,x,x,x,-10.3%
Cc1ccc(C)c(C(=O)Cn2c(NCCO)nc3ccccc32)c1,-23.1%,u,-3.2%,4.4%,i,-3.9%
COc1ccc(OC)c(S(=O)(=O)N2CCC(C(=O)N3CCc4ccccc4C3)CC2)c1,-1.7%,u,-12.7%,u,i,23.1µM*
Cc1ccc(NS(=O)(=O)c2ccc(C(=O)NC3CCN(Cc4ccccc4)CC3)cc2)cc1,-28.4%,14.6µM*,-33.2%,u,i,14.6µM*
COc1cccc(-c2nnc(NC(=O)c3ccc4ncsc4c3)o2)c1,-17.3%,16.4µM*,-29.3%,-18.0%,i,14.6µM*
COCOCCn1cc(CN2CCS(=O)(=O)N(Cc3ccc(-c4ccc(Cl)c(Cl)c4)cc3)C(C)C2=O)nn1 (stereo not given),-108.8%,4.11µM*,28.2µM*,u,x,4.11µM*
Cc1nc2ccc([N+](=O)[O-])cc2nc1C,1.6%,-22.9%,-3.3%,1.7%,i,5.6%
CN1C(=O)[C@H]2[C@@H](c3ccc(F)cc3)N3C(=O)c4ccccc4NC(=O)[C@@]3(C)[C@H]2C1=O,-0.2%,-19.9%,-2.0%,18.5%,i,-4.5%
CCOC(=O)c1c(NCC2CCCO2)c2ccccc2[nH]c1=O (stereo not given),2.2%,-11.1%,-0.7%,11.2%,u,-13.1%
Cc1cccc(OCC(=O)Nc2nnc(S(=O)(=O)N3CCc4ccccc43)s2)c1,-36.8%,u,x,u,x,u
Cc1ccc(OCC(=O)Nc2cccc(OCc3cc(=O)n4cccc(C)c4n3)c2)cc1C,-1.9%,14.6µM*,x,-18.3%,x,18.4µM*
Cc1ccc(NC(=O)c2ccc(C(=O)c3ccccc3)cc2)nc1,-8.2%,18.4µM*,9.0%,-17.8%,i,u
COC(OC)C12c3ccccc3C(c3ccccc31)C1C(=O)N(c3cccnc3)C(=O)C12 (stereo not given),0.0%,-0.8%,-7.5%,15.5%,i,-19.3%
C[C@@H]1CN([C@H](C)CO)C(=O)CCCn2cc(nn2)CO[C@H]1CN(C)C(=O)Nc1cccc(C(F)(F)F)c1,-16.0%,4.9%,3.3%,0.3%,i,u
COc1ccc(-c2[nH]ncc2/C=C(/C#N)C(=O)NC2CCCCC2)cc1,-58.3%,u,-20.9%,u,i,u
SMILES,HepG2 tox,TDP1 cell CPT,ATXN2 expr inh,TGFb inhibitor,ATXN viability,DT40 TDP1 no CPT
Cc1ccc(NC(=O)c2nc[nH]c2C(=O)Nc2ccccc2F)cc1,-2.3%,u,2.0%,-0.2%,i,u
O=C(N/N=C/c1cc(Cl)ccc1O)c1ccncc1,12.6µM*,5.8µM*,u,u,i,3.26µM*
COc1cc(C(=O)NCc2nnc(SCC(=O)Nc3nc4ccccc4s3)o2)cc(OC)c1OC,0.7%,9.2µM*,10.6%,1.0%,i,10.3µM*
Cc1ccc(S(=O)(=O)CCC(=O)Oc2ccc(-c3nnco3)cc2)cc1,-0.4%,-26.3%,4.2%,-8.9%,u,-4.0%
Cc1cc(NC(=O)CSc2nc(C3CC3)nc3sc(C)c(C)c23)no1,-38.4%,8.2µM*,-12.7%,2.9%,u,8.2µM*
NC(=O)c1ncn([C@@H]2O[C@H](CNCc3ccccc3OCc3ccc(Cl)cc3Cl)[C@@H](O)[C@H]2O)n1,-13.6%,-26.8%,0.5%,-5.4%,i,-18.0%
COc1cccc(/C=N/NC(=S)NC2CC3CCC2C3)c1OC (stereo not given),2.0%,u,x,-7.7%,i,20.6µM*
O=c1c2cc(Br)ccc2nc(-c2ccccc2)n1O,-27.1%,-28.8%,x,-1.3%,i,u
Cc1ccc(-n2[nH]c(C)c(/C=N/c3ccccn3)c2=O)cc1,10µM*,u,7.6%,-14.6%,i,u
CCC(C)NC(=O)CCc1nc2ccccc2n1-c1ccccc1 (stereo not given),-26.3%,u,16.5%,-0.2%,u,u
Cc1cccc(C)c1OCc1cc(C(=O)N2CCC(c3ccncc3)CC2)no1,-15.0%,9.2µM*,-11.7%,u,i,5.17µM*

# Source: PubChem (National Center for Advancing Translational Sciences (NCATS))
